Assay outcomes deposited in PubChem by National Center for Advancing Translational Sciences (NCATS).
PI4K2A inh = qHTS for small molecular inhibitors of PI4K2A; hit rate 0.13% among 420,000; activity change, negative = inhibition, % at 76.9 µM; purified PI4K2A, ADP-Glo luminescence, 1 h; active compounds read low; Phosphatidylinositol 4-kinase type 2-alpha (Homo sapiens), Q9BTU6; in the data active = activity change below about -50%; inconclusive = mostly about -30% to -49%;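 also: -100% = wells without enzyme as full effect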
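ADP-Glo luminescence measured ADP generated by PI4K2A enzyme (4 ug/mL before mixing) with 1.2 mM PI substrate (pre-mix) and 300 microM ATP (pre-mix). Tris pH7.5 buffer with MgCl2, Triton X-100; 1 h reaction at ambient temperature.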
Nrf2 block = Nrf2 qHTS screen for inhibitors | Potency, µM (series often up to 46 µM), for inactives: top-dose activity change, negative = inhibition, hits mostly inhibitors | A549 ARE-Fluc reporter, luciferase luminescence, 18-24 h | hit rate 2.1% among 360,000; also: potency is read from the fitted curve at half-maximal effect; % is scaled to controls: 0 for no effect and ±100 for the full control effect; nearly all actives have a fitted effect of over 60% in size
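Cells were seeded and rested 2 h, then exposed to compounds for 18-24 h. CellTiter-Fluor was read first as a viability measure. BugLite was added 15 min before the final luminescent read of ARE-luciferase activity in A549 cells.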
miR-21 reporter = qHTS Assay for Modulators of miRNAs and/orActivators of miR-21 | HeLa miR-21 FLuc reporter, luciferase, 48 h | Potency, µM (highest dose often 38.3 µM), for the others: at the top dose activity change, positive = activation, usual class: activators | 340,000 tested, under 10 active | AID 2288, 2010;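 also: % of control where 0% means no effect; miR-21 action dims this reporter so a rising signal means less miR-21 action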
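Compounds were titrated across several concentrations (up to approximately 40 uM) and incubated 48 hours with HeLa miR-21-FLuc reporter cells (miR-21 target sequence downstream of FLuc, endogenous miR-21). Readout was firefly luciferase luminescence after lytic detection reagent.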
Nrf2 ARE act = qHTS of Nrf2 Activators; Potency, µM (titrated, usually from 46.1 µM), without a hit: at the highest dose activation, most hits filed as activators; AID 624171, 2012; AREc32 ARE-luciferase reporter (MCF7-derived line), luminescence, 24 h; hit rate 0.31% among 410,000; also: potency is read from the fitted curve at half-maximal effect; % of control where 0% means no effect; nearly all actives have a fitted effect of over 65% in size
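Cells of the AREc32 ARE-luciferase line are plated in OPTI-MEM containing 5% FBS and left overnight at 37 deg C. Compounds are pinned in, incubation continues 24 hr, and firefly luciferase signal is then measured.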
A549 viability = Nrf2 qHTS screen for inhibitors: counterscreen for cytotoxicity; A549 ARE-Fluc cells, CellTiter-Fluor viability, 18-24 h; hit rate 0.16% among 390,000; Potency, µM (doses to about 46 µM), without a hit: at the highest dose activity change, negative = cytotoxicity, usual class: inhibitors; also: potency is read from the fitted curve at half-maximal effect; % is scaled to controls: 0 for no effect and ±100 for the full control effect
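Cytotoxicity counterscreen: CellTiter-Fluor fluorescence was measured in A549 ARE_Fluc cells after 18-24 h of compound exposure in a concentration series. The subsequent BugLite luminescent read reports ARE-luciferase activity.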
GALK inhibitor = qHTS Assay for Inhibitors of Human Galactokinase (GALK); P51570; Purified GALK, Kinase-Glo residual ATP luminescence; Potency, µM (series often up to 57.5 µM), without a hit: at the highest dose activity change, negative = inhibition, usual class: inhibitors; hit rate 0.007% among 270,000; also: potency is read from the fitted curve at half-maximal effect; % is scaled to controls: 0 for no effect and ±100 for the full control effect
Target sequence (P51570 whole entry, looked up): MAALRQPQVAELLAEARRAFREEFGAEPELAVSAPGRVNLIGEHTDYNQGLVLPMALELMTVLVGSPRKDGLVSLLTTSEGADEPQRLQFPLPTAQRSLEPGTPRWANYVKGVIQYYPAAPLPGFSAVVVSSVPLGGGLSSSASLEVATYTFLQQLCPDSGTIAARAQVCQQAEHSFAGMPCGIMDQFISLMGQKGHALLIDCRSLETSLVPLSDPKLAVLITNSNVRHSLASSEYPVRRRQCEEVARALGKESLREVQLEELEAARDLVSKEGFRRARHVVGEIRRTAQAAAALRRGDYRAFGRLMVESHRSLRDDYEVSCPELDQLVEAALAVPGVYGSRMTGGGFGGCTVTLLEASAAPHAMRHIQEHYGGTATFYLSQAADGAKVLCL
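The enzyme phosphorylates galactose (100 uM) using ATP (35 uM); inhibition is detected as higher residual ATP, quantified by bioluminescence after 1 h reaction at room temperature, pH 8.0.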
* marks the source's active call; other numbers are inactive results; ? = inconclusive; . = no result given; ! = not confirmed by another sample. Sampled rows, rich in hits. Any-hit rate of the full collection: about 2.2%. Unless noted, calls follow the shape of the dose curve; as a rule, active = well fitted curve in the direction sought with a large enough effect; inconclusive = small, poorly fitted or top-dose-only effect, or another doubt; inactive = no such curve, though single readings can be large; an effect the other way counts as inactive or inconclusive.

SMILES	PI4K2A inh	Nrf2 block	miR-21 reporter	Nrf2 ARE act	A549 viability	GALK inhibitor
Cc1csc2c(=O)sc(NC(=O)c3ccc(F)cc3)nc12	4	5%	-4%	?	1%	4%
COCCCNC(=O)C[C@H]1C[C@@]2(C(=O)OC)C(=C[C@H](C(C)C)O[C@@H]2C2CC2)N(Cc2ccc(Cl)cc2Cl)C1=O	0	.	.	.	.	.
CCc1cc2c(NCc3ccco3)ncnc2s1	0	?	1%	3.5µM*	7%	3%
CCCc1nc(SCC(=O)N2CCc3ccccc3C2)c2ccccc2n1	1	23µM*	6%	6%	?	-3%
Cc1ccc(CC(=O)N2CCN(c3cccc(C(F)(F)F)c3)CC2)cc1	1	-3%	-1%	3%	1%	-1%
O=c1[nH]c(Nc2ccccc2Cl)cc2ccccc12	-29	-3%	.	14%	-2%	.
CS(=O)(=O)c1ccccc1C(=O)Nc1ccccc1Cc1ccccc1	10	-5%	5%	0%	5%	-2%
COc1ccc(OC)c(S(=O)(=O)N2CCN(C(=O)c3cc(C4CC4)nn3-c3ccccc3)CC2)c1	-1	26µM*	.	0%	-9%	.
CC(=O)c1cccc(Oc2cc(NN3CCCCC3)c([N+](=O)[O-])cc2[N+](=O)[O-])c1	0	?	12%	0%	?	.
N#C/C(=C/c1ccc(N2CCCCC2)cc1)c1cccc(F)c1	1	?	-51%	5%	-6%	0%
NC(=NCCCCCCN=C(N)/N=C(\N)Nc1ccc(Cl)cc1)/N=C(\N)Nc1ccc(Cl)cc1	-2	23µM*!	26%	0%	?	.
COc1ccc(C2=Nn3c(nnc3-c3ccccc3Cl)SC2)cc1OC1CCCC1	0	16µM*	.	-1%	-17%	.
CCCCOc1ccc(C(=O)Nc2ccc3oc(-c4cccnc4)nc3c2)cc1	1	-20%	2%	0%	-1%	.
CCOC(=O)[C@]12CCCCC/C=C\1N(Cc1ccc(OC)cc1)C(=O)[C@H]2CC(=O)NCCC(C)C	-1	.	.	.	.	.
COC(=O)[C@@]12CCCCC3=C1N(CCC3)C(=O)[C@H]2CC(=O)NCCCCc1ccccc1	-14	.	.	.	.	.
O=C(NCc1ccco1)c1ccccc1NS(=O)(=O)c1ccc(Cl)s1	-8	?	11%	3%	-3%	-2%
Cc1cc(C)n2nc(/C(C#N)=C/c3ccccn3)c(C#N)c2n1	-1	-27%	3%	7.9µM*	-19%	-2%
COC(=O)[C@H](CC1(c2cn(S(=O)(=O)CC[Si](C)(C)C)c3ccccc23)C(=O)Nc2ccccc21)NC(=O)OC(C)(C)C (stereo partly drawn)	1	.	.	.	.	.
CCOC(=O)C(=O)c1csc(NC=O)n1	-1	.	.	.	.	.
CCn1c(C)cc(C(=O)COC(=O)c2ccccc2[N+](=O)[O-])c1C	?	0.73µM*	.	-3%	-1%	.
CN(C)CCN1CCN(c2cccc(Cl)c2)C1=O	-2	.	.	.	.	.
COc1ccc(NC(=O)c2c(NC(=O)c3ccncc3)sc3c2CCC(C(C)(C)C)C3)cc1 (stereo not drawn)	3	18µM*	1%	1%	-15%	.
COc1cc(C(C(=O)NC2CCCC2)N(Cc2ccco2)C(=O)c2snc(C(N)=O)c2N)cc(OC)c1OC (stereo not drawn)	-2	-10%	3%	0%	1%	-2%
Cc1ccc(C(=O)C2CCN(C(=O)c3ccc(C)cc3)CC2)cc1	-2	23µM*	6%	0%	-14%	4%
CCN(c1ccccc1)S(=O)(=O)c1cc(C(=O)OCC(=O)c2c(N)n(C)c(=O)n(C)c2=O)ccc1C	-6	18µM*	.	3%	?	.
SMILES	PI4K2A inh	Nrf2 block	miR-21 reporter	Nrf2 ARE act	A549 viability	GALK inhibitor
Cc1ccc(-c2nc(-c3ccccn3)no2)cc1	-75*	2.1µM*	?	-2%	-1%	14%
CC(=O)/C=C/c1ccccc1Oc1c(F)c(F)nc(F)c1F	0	6%	20%	7.9µM*	9%	-2%
CCCCOC(=O)/C=C\C(=O)NC(N)=O	-4	-12%	22%	16µM*	-3%	.
O=c1c(Sc2ccccc2)c(C(F)(F)F)[nH]n1-c1ccccc1	-13	21µM*	16%	0%	?	0%
COc1ccc(C)c(NC(=O)[C@@H]2CCCN2S(=O)(=O)c2cccc3cccnc23)c1	2	.	.	.	.	.
COc1cccc(C(c2c(C)[nH]n(-c3ccccc3)c2=O)c2c(C)[nH]n(-c3ccccc3)c2=O)c1O	-51*	3%	1%	6%	-2%	-4%
O=C(C1CCC(CNS(=O)(=O)c2cccs2)CC1)N1CCN(c2ccc(Cl)cc2)CC1 (stereo not drawn)	0	8.2µM*	?	7%	?	-3%
CCOC(=O)C1=C(C)N=C2c3ccccc3C(=O)C2C1c1ccc(Cl)cc1 (stereo not drawn)	4	?	9%	8%	16µM*	.
COc1ccc(N2CCN(C(=O)Cc3csc(NC(=O)Nc4ccccc4OC)n3)CC2)cc1	0	?	.	2%	-14%	.
Cc1ccc(S(=O)(=O)Nc2cccc3cccnc23)cc1	10	6.5µM*	?	?	-25%	3%
CC1(C)CC(=O)C(C2C3=C(CC(C)(C)CC3=O)Oc3c(Br)cc(Br)cc32)=C(O)C1 (stereo not drawn)	-2	23µM*	-4%	0%	?	1%
